Screen size: about 360,000 compounds; about 9,100 (2.5%) were called active. Not shown: some 4% with an inconclusive outcome. For the sample, actives were picked, then their nearest neighbours and some compounds at random. A number with no mark means an inactive call. No stated cut-off is given here; in the data, active means max response below about -50%; inconclusive means no clear call, values can overlap the other calls; inactive means above that.
On the % scale 0 is the no-effect control and ±100 the full control effect.

The assay deals with D(3) dopamine receptor (Homo sapiens) (UniProt P35462). Description: qHTS of D3 Dopamine Receptor Antagonist: qHTS. The settings on record: D3R cells, DiscoveRx beta-arrestin luminescence, antagonist mode; active compounds read low. Summed up: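 Cells plated overnight at 1500 cells/well, then exposed to library compounds with dopamine controls for 90 minutes at 37 degrees C. DiscoveRx reagent added for 30–60 minutes at room temperature; luminescence read, quantitative HTS format.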
Sequence of D(3) dopamine receptor (Homo sapiens) (P35462 whole entry, looked up): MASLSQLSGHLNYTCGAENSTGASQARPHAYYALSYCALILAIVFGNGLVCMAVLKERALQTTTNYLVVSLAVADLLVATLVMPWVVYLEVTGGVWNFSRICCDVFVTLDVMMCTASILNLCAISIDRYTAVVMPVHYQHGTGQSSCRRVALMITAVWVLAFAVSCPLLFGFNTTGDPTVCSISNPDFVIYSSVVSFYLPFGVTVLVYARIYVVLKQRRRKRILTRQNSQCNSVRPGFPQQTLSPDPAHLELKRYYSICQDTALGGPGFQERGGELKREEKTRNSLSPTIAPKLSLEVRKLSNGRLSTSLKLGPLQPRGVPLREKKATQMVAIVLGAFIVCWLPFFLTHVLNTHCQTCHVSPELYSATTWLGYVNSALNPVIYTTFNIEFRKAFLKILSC
(In qHTS, concentration-response curves come from the screen itself.)
For `COc1ccc(-c2csc(C(O)c3cccc(Cl)c3)n2)cn1` (stereo not drawn), the max response, negative = inhibition was -24%.

For `O=C(CN1CCN(S(=O)(=O)c2ccc(F)cc2)CC1)Nc1ccccc1F`, the max response, negative = inhibition is 0%.

Take `Clc1ccccc1-c1cc(COc2ccc3ccccc3c2)no1`: the max response, negative = inhibition was -0.665%.

Take `NCCCCC(C(=O)O)N(C(=O)OCc1ccccc1)C(=O)OCc1ccccc1` (stereo not drawn): the max response, negative = inhibition is -55.1% (active).

As to `COc1ccccc1NC(=O)C(CC(=O)O)Cc1cc(C)cc(C)c1` (stereo not drawn), the max response, negative = inhibition is -7.58%.

For the molecule `C[C@@H]1CC2=C(C(=O)OC(C)(C)O2)[C@@H](C2CC2)O1`, the max response, negative = inhibition was 20%.

Turning to `COc1cccc(NC(=O)C2(C)CCN2Cc2ccccc2Cl)c1` (stereo not drawn), the max response, negative = inhibition was 9.45%.

With `CC1(C(=O)NCc2ccc3c(c2)OCO3)CCN1C(=O)Cc1cccc2ccccc12` (stereo not drawn), the max response, negative = inhibition was -2.93%.

On to `Cc1ccc(-c2ccc(C3=CC(=O)CC(C)(C)C3=O)cc2)cc1`, for which the max response, negative = inhibition is 4.58%.

In the case of `COc1ccc(NC(=O)CSc2nnnn2-c2cccc(OC)c2)cc1`, the max response, negative = inhibition is 26.1%.

Consider `Cc1ccc(SC(CC(=O)c2ccc(C(C)(C)C)cc2)C(=O)O)cc1` (stereo not drawn), for which the max response, negative = inhibition is -80.7% (active).

As to `O=C(COC(=O)c1ccccc1)c1ccc2c(c1)OCCO2`, the max response, negative = inhibition is -5.24%.

Consider `COc1cc(/C=N/n2c(C)n[nH]c2=S)ccc1OCc1ccccc1`, for which the max response, negative = inhibition is 4.09%.

For the molecule `O=C(NCc1nnc(SCC(=O)N2CCCCCC2)o1)c1ccc(F)cc1`, the max response, negative = inhibition is -15.6%.

Regarding `COC(=O)[C@]12CCCCC=C1N(Cc1ccccc1)C(=O)[C@H](CC(=O)NCc1ccc(C)o1)C2`, the max response, negative = inhibition was 0.174%.

Take `COc1ccccc1OCCCCCCN1CCN(C)CC1`: the max response, negative = inhibition was 0.923%.

Take `CC(=O)Nc1ccc(OCC(O)CN2CCN(c3ccccc3Cl)CC2)cc1` (stereo not drawn): the max response, negative = inhibition was -66.4% (active).

`O=C(NCc1ccc2c(c1)OCO2)c1cc2c(s1)CS(=O)(=O)C2`: the max response, negative = inhibition is -163% (active).

Turning to `COC(=O)C1(C(=O)OC)C/C=C\CN(S(=O)(=O)c2ccccc2[N+](=O)[O-])CCC1`, the max response, negative = inhibition is 25.7%.

Consider `CC(Oc1ccccc1[N+](=O)[O-])C(=O)N/N=C/c1ccoc1` (stereo not drawn), for which the max response, negative = inhibition was -27.6%.

`c1cc(-c2nn[nH]n2)ccc1CN1CCCCC1`: the max response, negative = inhibition is -18.9%.

Turning to `COc1cccc(NC(=O)Nc2ccc(F)cc2)c1`, the max response, negative = inhibition is 3.65%.

Regarding `CC(=O)c1ccc(OCC(O)CN2CCN(S(=O)(=O)c3cccc(Br)c3)CC2)cc1` (stereo not drawn), the max response, negative = inhibition was 22%.

In the case of `CCCCNC(=O)C[C@@H]1C[C@@]2(C(=O)OCC)CCC=C2N(Cc2cccc3ccccc23)C1=O`, the max response, negative = inhibition is 0%.

With `CC1CCN(c2ccc([N+](=O)[O-])c(SCCO)c2)CC1`, the max response, negative = inhibition is -51.8% (active).

In the case of `CCCCCCN1CCN(C2CN(Cc3cn(CCCCCC)nn3)S(=O)(=O)C2)CC1` (stereo not drawn), the max response, negative = inhibition is -13.3%.

Consider `Cc1cccc(-c2cnc(C(O)c3ccc4ccccc4c3)[nH]2)c1` (stereo not drawn), for which the max response, negative = inhibition is -81.3% (active).

As for `CCCNC(=O)c1cc(C2CCCCN2S(=O)(=O)c2cn(C)cn2)on1` (stereo not drawn), the max response, negative = inhibition was 0.438%.

As to `OC[C@@H]1CN(Cc2ccc(F)cc2)C[C@H](n2cnc3c(NC4CCCC4)ncnc32)O1`, the max response, negative = inhibition is 4.42%.

Regarding `CCn1c(=S)[nH]c2sc3c(c2c1=O)CCCCC3`, the max response, negative = inhibition was -15.3%.

For the molecule `O=C(COC(=O)c1ccc(S(=O)(=O)N2CCCCCC2)cc1)Nc1ccccc1C(F)(F)F`, the max response, negative = inhibition was -1.68%.

As for `S=C(NCCCc1ccccc1)Nc1ccc(Br)cc1`, the max response, negative = inhibition was 11.9%.

In the case of `COc1cccc(-c2cnc3c(NC(C)=O)cc(-c4cc(F)ccc4OC)cn23)c1`, the max response, negative = inhibition was -14.2%.

For `COc1cc(-c2nnc(NC(=O)CS(=O)(=O)c3ccc(Cl)cc3)o2)cc(OC)c1OC`, the max response, negative = inhibition was -6.21%.

`O=C1NC(Cc2ccccc2)c2nc3ccc(Br)cc3c(=O)n2-c2cc3ccccc3cc21` (stereo not drawn): the max response, negative = inhibition is -0.847%.

As to `COc1ccccc1CNC(=O)c1cc(-c2cc(F)ccc2OC)n[nH]1`, the max response, negative = inhibition is 18.6%.

Regarding `COc1cc(NC(=O)c2cc(-c3ccc(F)cc3OC(C)C)n[nH]2)cc(OC)c1OC`, the max response, negative = inhibition was 6.57%.

Turning to `COc1cc(F)ccc1-c1cc(C(=O)NCC2CCCCC2)[nH]n1`, the max response, negative = inhibition is -75.3% (active).

For `CC(=O)c1ccc(Nc2nc(C(N)c3ccccc3)cs2)cc1` (stereo not drawn), the max response, negative = inhibition is 2.63%.

For `C[C@@H]1CN([C@@H](C)CO)S(=O)(=O)c2ccc(-c3ccc(C(=O)N(C)C)cc3)cc2O[C@@H]1CN(C)Cc1ccccc1C(=O)O`, the max response, negative = inhibition was 16.1%.

`COc1ccc(F)c(-c2nc(CN3CCC(c4ccccc4)CC3)c(C)o2)c1`: the max response, negative = inhibition was -19.4%.

Regarding `COc1ccc(Cn2nnc3c(=O)[nH]c(C4CCN(C(=O)c5ccccc5Cl)CC4)nc32)cc1`, the max response, negative = inhibition was -22.4%.

`COc1ccc(CN2CCC(c3nc4ccc(Cl)cc4[nH]3)CC2)cc1`: the max response, negative = inhibition is -101% (active).

On to `COc1ccccc1N1CCN(Cc2ccc(OC)c3ccccc23)CC1`, for which the max response, negative = inhibition is -67.7% (active).

As to `CCC1Nc2ncnc(N3CCN(c4ccccc4)CC3)c2N(Cc2ccc(Cl)cc2)C1=O` (stereo not drawn), the max response, negative = inhibition was -73.8% (active).

As for `C=CCn1nc(C(=O)OCC)cc1-c1sc(NC(=O)c2ccccc2)nc1C`, the max response, negative = inhibition was 26.8%.

Take `O=C(CC1NCCc2ccccc21)Nc1cccc(Cl)c1` (stereo not drawn): the max response, negative = inhibition is -95.5% (active).

As to `O=C1c2ccccc2C(=O)c2c1cccc2N1CCN(Cc2ccccc2)CC1`, the max response, negative = inhibition is -83% (active).

With `CC(=O)NC(c1ccccc1)c1nc(-c2cccc(C(C)C)c2)cs1` (stereo not drawn), the max response, negative = inhibition was 20.2%.

In the case of `Cc1cccc(C)c1NC(=O)CSc1nc2c([nH]1)c(=O)n(C)c(=O)n2C`, the max response, negative = inhibition was -7.1%.

As for `COc1ccc(-c2cc(NC=O)c3ncc(-c4cc(OC)c(OC)c(OC)c4)n3c2)c(OC)c1`, the max response, negative = inhibition is 36.6%.

`Cc1nc(Nc2ccc3c(c2)OCCO3)c2nnn(Cc3ccccc3Cl)c2n1`: the max response, negative = inhibition was -26.4%.

For `CCC(=O)c1ccc(OCC(O)CN2C(=O)NC(C)(C)C2=O)cc1` (stereo not drawn), the max response, negative = inhibition is 0%.

Turning to `COc1ccc(C(C)(O)c2nc(-c3ccc(C)c(C)c3)cs2)cc1` (stereo not drawn), the max response, negative = inhibition is -20.6%.

Turning to `CC(=O)C[C@@H]1OC[C@H](C)N1S(=O)(=O)c1ccc(C)cc1`, the max response, negative = inhibition was 1.58%.

Take `CC1(C(=O)Nc2ccc3c(c2)OCCO3)CCN1C(=O)Cc1cc(F)ccc1F` (stereo not drawn): the max response, negative = inhibition is 26.4%.

For `COCCNC(=O)c1cc2c(Br)ccc(Br)c2nc1N`, the max response, negative = inhibition was -12.2%.

Turning to `COc1ccc(C(CC(=O)N2CCN(c3ccccc3)CC2)c2c(O)cc(OC)cc2OC)cc1` (stereo not drawn), the max response, negative = inhibition is 8.17%.

As to `CC1(C)CC(=O)C=C(c2ccc(COC(=O)c3cc(F)cc(F)c3)cc2)C1=O`, the max response, negative = inhibition is -13.6%.

For the molecule `Cc1ccc(NC(=O)N2CCSc3ccccc32)cc1`, the max response, negative = inhibition was -50.5% (active).

Regarding `CCOC(=O)[C@]12CCC=C1N(Cc1cccc3ccccc13)C(=O)[C@H](CC(=O)NCc1cccc(C(F)(F)F)c1)C2`, the max response, negative = inhibition was 7.1%.

For the molecule `CCOC1=C2[C@H]([C@H]3C(=O)N(c4ccccc4)C(=O)[C@H]3C1)[C@@H](c1ccccc1)N(S(=O)(=O)c1ccc(C)cc1)[C@H]2c1ccccc1`, the max response, negative = inhibition was 0.0406%.

On to `Cc1ccc(CNS(=O)(=O)CCNC(=O)c2ccccc2)cc1`, for which the max response, negative = inhibition is 18.2%.

As for `CSCc1nnc(NC(=O)c2ccc(S(=O)(=O)N3CCCCC3C)cc2)o1` (stereo not drawn), the max response, negative = inhibition is -20%.

Turning to `O=C(COc1ccc(S(=O)(=O)N2CCCC2)cc1[N+](=O)[O-])N1CCCCC1`, the max response, negative = inhibition is -6.05%.

Take `Cc1c(-c2ccccc2)n[nH]c1C(=O)N=Nc1c(O)[nH]c2ccccc12`: the max response, negative = inhibition is 32.7%.

For `Cc1ccc(Sc2cc(C(=O)c3ccccc3C(=O)O)ccc2[N+](=O)[O-])cc1`, the max response, negative = inhibition is -21.4%.

Take `Cc1ccccc1CN1CCN(C(=O)c2cccc(F)c2)CC1`: the max response, negative = inhibition was -63.6% (active).

On to `CCOc1ccc(CCN2C(=O)C(=O)N([C@@H](Cc3ccc(O)cc3)CN3CCC[C@H]3CN3C(=O)C(=O)NC[C@@H]3CC(C)C)C[C@@H]2Cc2ccccc2)cc1`, for which the max response, negative = inhibition was -23.4%.

With `CN[C@H]1C[C@H]2c3cc(Oc4ccccc4C)ccc3CCN2C(=O)[C@H]1[C@H](C)O`, the max response, negative = inhibition was 23.3%.

Regarding `C[C@H](CO)N1C[C@H](C)[C@@H](CN(C)Cc2ccc3c(c2)OCO3)OCc2cnnn2CCCC1=O`, the max response, negative = inhibition was 9.24%.

In the case of `CN(C)CCCOc1ccc(-c2ccc3nccn3c2)cn1`, the max response, negative = inhibition was 1.66%.

As to `COC(=O)[C@]12CCCCC=C1N(CCC1=CCCCC1)C(=O)[C@H](CC(=O)NCC1CCCCC1)C2`, the max response, negative = inhibition was 25.3%.

As for `COC(=O)[C@]12CCCCC=C1N(Cc1ccc(Cl)cc1Cl)C(=O)[C@H](CC(=O)NCc1cccc3ccccc13)C2`, the max response, negative = inhibition was -15.1%.

With `CC(C)c1ccc(CC(=O)N2CCC2(C)C(=O)NS(=O)(=O)c2ccc(C(C)(C)C)cc2)cc1` (stereo not drawn), the max response, negative = inhibition was 22.2%.

As for `COc1ccc(CC(=O)NCC(=O)N/N=C/c2cc(Br)ccc2OC)cc1`, the max response, negative = inhibition was 20.7%.

In the case of `CCCCNCCS(=O)(=O)NCc1ccccc1`, the max response, negative = inhibition was -71.2% (active).

`CCOC(=O)N1CCN(CCC(=O)Nc2cc(OC)ccc2OC)CC1`: the max response, negative = inhibition is 2%.

With `COc1ccc(C(CNC(=O)c2cccc(NS(=O)(=O)c3ccc(C)c(F)c3)c2)N2CCCC2)cc1` (stereo not drawn), the max response, negative = inhibition was -55.7% (active).

For the molecule `CCN(CC)c1ncnc2c1ncn2[C@H]1CN(Cc2cccs2)C[C@@H](CO)O1`, the max response, negative = inhibition is -18.3%.

Consider `CC(C)c1cccc(-c2csc(C(O)c3ccccc3)n2)c1` (stereo not drawn), for which the max response, negative = inhibition is -27.4%.

As to `COCCCNc1nc2ccccc2nc1NS(=O)(=O)c1ccc(F)cc1`, the max response, negative = inhibition was 0.291%.

For the molecule `CC1(C(=O)NCC2CCOCC2)Cc2c(-c3cccc(C(N)=O)c3)ccnc2O1` (stereo not drawn), the max response, negative = inhibition was -8.42%.

On to `CC1(C(=O)NS(=O)(=O)c2ccccc2)CCN1C(=O)c1ccccc1` (stereo not drawn), for which the max response, negative = inhibition is 10.2%.

With `CC1=C(C(=O)N(C(C)C)C(C)C)CC(CC(=O)NCCCCc2ccccc2)C(=O)N1CCC1=CCCCC1` (stereo not drawn), the max response, negative = inhibition was -16.1%.

In the case of `CCN(CC)CCNc1ccc(Cl)cc1[N+](=O)[O-]`, the max response, negative = inhibition was -86.2% (active).

Turning to `O=C(CSc1ccc(Cl)cc1)NC1CC1`, the max response, negative = inhibition is 20.3%.

`CCN(CC)C(=O)C1=C(C)N(Cc2ccc(OC)cc2)C(=O)C(CC(=O)NCCCCc2ccccc2)C1` (stereo not drawn): the max response, negative = inhibition is 17.3%.

Source of the values: PubChem BioAssay AID652054 (National Center for Advancing Translational Sciences (NCATS), 2013).
